# Only some compounds are listed: those with a hit (about 12% of all), similar ones and a draw of the others.
# Pf growth 48h – P. falciparum growth inhibition at 48 hours (one generation) | P. falciparum luciferase growth in erythrocytes, 48 h | Potency, µM (series often up to 28.7 µM), inactives show at the top dose activity change, negative = inhibition, usual class: inhibitors | 5.9% of 310,000 active; further: on the % scale 0 is the no-effect control and ±100 the full control effect
#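 Luciferase-expressing P. falciparum in infected erythrocytes (2% hematocrit, 0.1% parasitemia final) in RPMI 1640/0.5% Albumax were exposed to compound for 48 hours at 37 C, 5% CO2; growth read as luminescence.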
# AMA1 RON2 block – inhibitors of Plasmodium falciparum AMA1-RON2 interaction; AlphaScreen AMA1-biotinylated RON2 peptide binding; Potency, µM (top dose mostly 58.2 µM), for the others: at the top dose activity change, negative = inhibition, usual class: inhibitors; 0.2% of 360,000 active; AID 720542;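 further: 0% = vehicle wells and -100% = peptide control; nearly all actives have a fitted effect of over 45% in size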
#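 AMA1 (3D7) with his tag at 25 nM final met compounds first, then biotinylated RON2 peptide at 25 nM; detection used donor plus acceptor beads, 10 µg/mL apiece, read by AlphaScreen after 30 min at room temperature.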
# Pf growth 96h – P. falciparum growth inhibition at 96 hours; 6.9% of 320,000 active; P. falciparum luciferase reporter growth, 96 h; Potency, µM (series often up to 28.7 µM), for inactives: top-dose activity change, negative = inhibition, usual class: inhibitors; further: on the % scale 0 is the no-effect control and ±100 the full control effect
#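 96 h incubation, 37 C, 5% CO2, of luciferase-reporter P. falciparum-infected RBCs (2% hematocrit, 0.05% parasitemia final) with test compounds; endpoint luminescence.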
# HCV inhibitor – HCV inhibition; Huh7.5.1 HCVcc-Cre infection, luciferase reporter, 44 h; Potency, µM (highest dose often 41.8 µM), for inactives: at the highest dose activity change, negative = inhibition, most hits filed as inhibitors; AID 651820; 3.4% of 340,000 active; further: on the % scale 0 is the no-effect control and ±100 the full control effect
#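 Compounds are dispensed onto cells plated 4 h earlier at 1,000 per well, with HCVcc-Cre virus (about 0.5 moi) added next. Following 44 h of culture, luminescent signal is measured for 15 sec after 15 min with substrate at room temperature.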
# SARS PLP yeast – SARS-CoV PLP inhibition in yeast; S. cerevisiae expressing SARS-CoV PLpro, growth rescue; Potency, µM (top dose mostly 32.9 µM), without a hit: at the highest dose activity, positive = growth rescue, usual class: activators; 0.19% of 330,000 active; AID 485353; calls by dose curve; further: 0% is about no effect; nearly all actives have a fitted effect of over 55% in size
# NS1 inh – blocks influenza NS1 protein function | Potency, µM (titrated, usually from 46.1 µM), for the others: at the highest dose activity, positive = more growth | 0.4% of 270,000 active; calls by dose curve; further: actives are rising curves; nearly all actives have a fitted effect of over 50% in size
#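 S. cerevisiae expressing influenza A NS1, grown in glucose, washed, then diluted 1:100 into pH 6.0 -URA galactose medium with 23 nl compound. Growth recovery read as OD600; NS1-free strain serves as control.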
# The depositor's hits bear a star; u = inconclusive; x = no result shown; ! = a repeat was not active; [ ] = dose if it differs, or a comment. Unless noted, the call rests on the fitted dose curve; in most records, active means well fitted curve in the direction sought with a large enough effect; inconclusive means small, poorly fitted or top-dose-only effect, or another doubt; inactive means no such curve, though single readings can be large; an effect the other way counts as inactive or inconclusive. Potency means the concentration at half of the fitted maximal effect.
SMILES,Pf growth 48h,AMA1 RON2 block,Pf growth 96h,HCV inhibitor,SARS PLP yeast,NS1 inh
O=C(CCCCCNC(=O)N1CCn2c1nc1ccccc12)NCc1ccccc1Cl,-16%,6%,0%,-25%,-4%,-22%
CCc1ccc(-c2csc(NC(=O)C3=NN(c4ccccc4)C(=O)CC3)n2)cc1,-29%,15%,u,u,-16%,u
N#Cc1cnc(SCCc2ccccc2)nc1N,72%,14%,19%,2.2µM*,-9%,-18%
O=C(COC(=O)c1c2c(nc3ccccc13)CCCC2)c1cccs1,u,-10%,u,u,-25%,-114%
CCOC(=O)c1c(C)[nH]c(C(=O)N/N=C\c2ccccc2O)c1C,u,78%,u,u,u,-8%
CC1=CC(C)(C)N(S(=O)(=O)c2ccc(F)cc2)c2ccc(C)cc21,x,1%,15µM*,u,0%[6.58 µM],4%
COc1ccccc1C(=O)NCC1(c2ccccc2)CCCC1,u,3%,10%,u,-2%,-36%
COC(=O)C1=C(C)N(Cc2ccccc2)C(=NCCCCO)N[C@H]1CCc1ccccc1,u,-1%,3.7µM*,4%,1%,-5%
COC(=O)C1=C(C)N(Cc2ccccc2)C(=NCC(C)C)N[C@H]1c1ccccc1,u,-4%,8.3µM*,-12%,-3%,2%
O=C(Cc1ccc(-n2c(=O)c3ccccc3n(Cc3ccccc3F)c2=O)cc1)NCC1CCCO1 (centres undefined),-15%,10%,4.7µM*,-7%,7%,u
CN(C)CCCN(C(=O)c1ccc(S(=O)(=O)N2CCc3ccccc3C2)cc1)c1nc2ccc(F)cc2s1,13µM*,u,u,u,-1%,-18%
O=C(NC(=S)Nc1ccc(-c2ccccc2)cc1)c1ccccc1,x,28%,x,-6%,x,x
COc1c(OC(C)=O)ccc(/C=C/c2ccc3cccc(OCc4ccccc4)c3n2)c1[N+](=O)[O-],1.9µM*,-10%,u,7.1µM*,14%,20%
CCOC(=O)c1nc(NNC(=O)c2ccc([N+](=O)[O-])cc2)sc1C,u,94%,3.3µM*,u,2%,-17%
Cc1cc(/C=N/n2cnnc2)c(C)n1-c1ccc(OCc2ccc(F)cc2)cc1,-6%,-26%,u,11µM*,-32%,-103%
O=C(Nc1cccc(S(=O)(=O)NC2=NCCC2)c1)c1cn(-c2ccccc2)nc1-c1ccc(F)cc1,x,12%,x,11µM*,3%,x
CCC(C)c1ccc(N(C(=O)c2ccco2)C(C(=O)NC2CCCC2)c2cccnc2)cc1 (centres undefined),1.9µM*,5%,28%,u,0%,-5%
CC(C)c1ccc(NC(=O)CCNS(=O)(=O)c2cc(Br)cnc2N)cc1,-1%,13%,9%,10%,-3%,9%
COc1ccc(C(CNC(=O)c2cccc(S(=O)(=O)Nc3ccc(F)cc3)c2)N(C)C)cc1 (centres undefined),12µM*,14%,9.3µM*,u,1%,x
CCCNC(=O)C1(CC2CC(c3ccccc3)=NO2)CCN(C(=O)CCCCCBr)CC1 (centres undefined),x,48%,x,53%,x,x
Cc1ccc(Sc2nc(-c3ccccc3)nnc2C(F)(F)F)cc1,13µM*,10%,0%,u,1%,0%
CC1(C)[C@@H]2CC[C@]1(C)CN(CCC[N+](C)(C)C)C2,x,x,x,x,x,-3%
O=C(NCCCn1ccnc1)c1csc2ccccc12,-14%,11%,10µM*,-1%,-2%,1%
Cc1cc(C)c(S(=O)(=O)N(C2=NCCS2)S(=O)(=O)c2c(C)cc(C)cc2C)c(C)c1,15µM*,3%,u,4%,17%,-7%
CC(C)(C)C(=O)O/N=C(\N)Cc1ccc(-c2csnn2)cc1,u,0%,0%,17%,1%,-3%
SMILES,Pf growth 48h,AMA1 RON2 block,Pf growth 96h,HCV inhibitor,SARS PLP yeast,NS1 inh
CCn1ncc([C@@H]2C[C@H]3CN(Cc4cccc(Cl)c4)C(=O)[C@]34CCCN24)c1C,u,10%,22%,-7%,0%,3%
Oc1c(I)cc(I)c2cccnc12,u,70%,11µM*!,-7%[8.37 µM],-74%,-48%
CCCn1cc(CN2CCC(N3CCC(C(=O)N4CCOCC4)CC3)CC2)c(C)n1,24%,0%,-12%,2%,0%,-1%
CC(=O)NC1=NN(C(C)=O)C2(S1)C(=O)N(CC(C)C)c1ccc(C)cc12 (centres undefined),-7%,4%,2%,18%,0%,-1%
COc1cc(/C=N/NC(=O)c2ccc(C)nc2)cc([N+](=O)[O-])c1O,34%,0%,41%,14%,1%,x
CCN(C(=O)C(C)OC(=O)c1nn(-c2ccccc2C(F)(F)F)cc1O)c1ccccc1 (centres undefined),x,-4%,x,10%,4%,x
S=c1[nH]nc(-c2cccc(Cl)c2)n1/N=C/c1ccc(-c2ccccc2Br)o1,10µM*,52%,u,-29%,-1%,3%
COc1ccccc1CNC(=O)COC(=O)COc1ccccc1Cc1ccccc1,34%,20%,27%,2%,-1%,x
Cc1csc(NC(=O)CSc2ccc([N+](=O)[O-])cn2)n1,-33%,-13%,12µM*,0%,-3%,-4%
CCNC(=O)NC(=O)COC(=O)c1cccc(S(=O)(=O)N2CC3(C)CC2CC(C)(C)C3)c1 (centres undefined),-5%,-12%,0%,1%,-2%,x
Cc1ccc(C)n1-c1ccc(N2CCOCC2)c([N+](=O)[O-])c1,u,-6%,u,-6%,0%,u
CCc1ccccc1Oc1ccc(S(=O)(=O)N2CCN(C)CC2)cn1,61%,-23%,35%,-18%,-1%,x
c1ccc2c(c1)Nc1cc3ccccc3cc1S2,-21%,-19%,1.9µM*,8%,0%,1%
Cc1cc(N2C(=O)C3C4C=CC(C4)C3C2=O)ccc1Br (centres undefined),-7%,-23%,12µM*,-6%,-6%,-5%
CCN(CCCl)c1cc(CN(C)C)cc(NC(=O)c2ccc(C(=O)Nc3cc(CN(C)C)cc(N(CC)CCCl)c3)cc2)c1,x,25µM*,x,1.4µM*,x,x
COc1ccc(C)cc1N(C(=O)COc1cccc(F)c1)c1nc2ccccc2s1,0.74µM*,-5%,u,-2%,-14%,-9%

# Screening results: PubChem, National Center for Advancing Translational Sciences (NCATS)
